# Reference: PubChem BioAssay AID686970 (National Center for Advancing Translational Sciences (NCATS), 2013)
# About 6,000 (1.7%) of roughly 360,000 compounds were called active. Entries that show only a call come without a potency. Inconclusive results (about 8%) are left out. The call rests on the fitted dose curve; in most records, active means well fitted cell-killing curve with a large enough effect; inconclusive means small, poorly fitted or top-dose-only effect, or effect the other way; inactive means flat fitted curve, though single readings scatter. The sample as a whole holds a higher share of actives than the screen did.
# Assay: qHTS for induction of synthetic lethality in tumor cells producing 2HG: qHTS for the HT-1080-NT fibrosarcoma cell line;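 further: NT is the 2HG producing partner of a matched IDH1 knockdown line; nearly all actives have a fitted effect of over 55% in size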
# Conditions: HT-1080-NT fibrosarcoma viability, CellTiter-Glo ATP luminescence, 48 h; series mostly up to 46.1 µM
# Summary of the method: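 Toxicity toward the 2HG-producing NT line was scored as %Activity, normalised to DMSO and no-cell wells, from CellTiter-Glo luminescence after 48 hours' treatment.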
# Potency means the concentration at half of the fitted maximal effect.
row,SMILES,Potency
1,COc1ccc(CNC(=O)CCN2C(=O)c3ccccc3C2=O)cc1,inactive
2,CCOC(=O)[C@H]1Nc2ccc(Cl)cc2[C@@H]2[C@H]1C1CC(c3ccccc31)N2C(=O)OCc1ccccc1 (some centres not stated),inactive
3,CCN1C(=O)[C@@H]2[C@@H]3CN(S(=O)(=O)c4ccccc4C)[C@@H](c4ccc(Cl)cc4)[C@@H]3C(=O)C[C@@H]2C1=O,inactive
4,O=[N+]([O-])c1ccccc1NCc1ccccc1Cl,inactive
5,CN(C)CCN1CCN(c2cc(-c3cccc(Cl)c3)nc3ccnn23)CC1,inactive
6,Cc1ccccc1NC(=O)NCC1CCN(Cc2cccc(Cl)c2)CC1,inactive
7,COc1cccc(-n2c(SCC(=O)c3c[nH]c4ccccc34)nc3ccccc3c2=O)c1,inactive
8,CCc1nc2c(OCCOc3ccccc3)cccn2c1N(C)C(=O)c1ccccc1F,inactive
9,CC(C)(C(=O)N1CCC1(C)C(=O)NS(=O)(=O)c1ccc(Br)cc1)c1ccccc1 (configuration not stated),inactive
10,COC(=O)Nc1nc2ccc(Sc3ccccc3)cc2[nH]1,1.16 µM (active)
11,CCNC(=S)Nc1ccc2c(c1)c(=O)n(C)n2Cc1ccc(Cl)cc1,inactive
12,CCOc1cc(/C=N/Nc2cc(C)nc3ccc(C)cc23)ccc1O,inactive
13,CCCCCNC(=O)C(c1ccc(OC)cc1)n1c(=O)c(-c2ccccc2)nc2ccccc21 (configuration not stated),inactive
14,CN(Cc1ccccc1)C(=O)CCC1CCN(C(=O)c2ccco2)CC1,inactive
15,O=C(c1cc(-c2ccc(O)cc2)on1)N1CCCc2ccccc21,inactive
16,CC1(C)OC(=O)C2=C(C[C@@H](C3CCCCC3)O[C@@H]2c2ccc(Cl)cc2)O1,inactive
17,O=C(OC1CC2CC1[C@H]1CCCCN1C2=O)N1CCOCC1 (some centres not stated),inactive
18,CC(C)(C)CC(=O)Nc1nnc(SCC(=O)NCc2cccs2)s1,inactive
19,Cc1onc(-c2c(Cl)cccc2Cl)c1C(=O)NNC(=O)c1c(-c2c(Cl)cccc2Cl)noc1C,inactive
20,Nc1nnc(SCC(=O)Nc2ccc3nc(SCC(=O)Nc4ccccc4)sc3c2)s1,inactive
21,c1ccc(CNCc2ccc(CNCc3ccccc3)cc2)cc1,inactive
22,Cc1cc(C)n(-c2nc(C(F)(F)F)nc3ccccc23)n1,inactive
23,O=C(O)c1cccc(NC(=O)c2cc(-c3cccc(Cl)c3)nc3ccccc23)c1,inactive
24,COc1ccc(Br)cc1/C=N/Nc1ccc(Cl)c(C(=O)O)c1,inactive
25,CCOC(=O)/C(=N\Nc1cc(Cl)ccc1Cl)N1CCN(C)CC1,16.4 µM (active)

row,SMILES,Potency
1,O=C(NCc1cccnc1)c1ccc2nc([C@@H]3O[C@H](CO)[C@H](O)[C@H](O)[C@H]3O)[nH]c2c1,inactive
2,NC(=O)NC(CC(=O)NNC(=O)c1ccccn1)c1ccc(Cl)cc1 (configuration not stated),inactive
3,CCCOc1ccccc1C1CC(=O)Nc2cc3c(cc21)OCO3 (configuration not stated),8.2 µM (active)
4,C=C1C(=O)OC2C1CCC(C)=CCCC1(C)OC21 (configuration not stated),16.4 µM (active)
5,CCCCNC(=O)C[C@@H]1C[C@@]2(C(=O)OCC)CCC=C2N(Cc2ccco2)C1=O,inactive
6,CC(NC(=O)c1ccc(N2CCNCC2)c([N+](=O)[O-])c1)C12CC3CC(CC(C3)C1)C2 (configuration not stated),16.4 µM (active)
7,CCC(Oc1ccccc1)C(=O)OCC(=O)Nc1c(C)nn(-c2ccccc2)c1C (configuration not stated),inactive
8,Cc1ccc(S(=O)(=O)/N=C2\C=C(NS(=O)(=O)c3ccc(C)cc3)C(=O)c3ccccc32)cc1,inactive
9,O=C(/C(=C/c1cccc(Cl)c1)c1nc2ccccc2[nH]1)c1ccccc1,5.17 µM (active)
10,Cc1ccc(NC(=S)N(CCCN2CCC(C)CC2)Cc2ccco2)cc1,inactive
11,CC(=O)C[C@@H]1OC[C@H](C)N1S(=O)(=O)c1ccc(C)cc1,inactive
12,O=C(c1ccc(N2CCCC2=O)cc1)N1CCN(c2ccc(C(F)(F)F)cc2[N+](=O)[O-])CC1,inactive
13,Cc1ccc(C(=O)OCC(=O)NC2CCCCCCC2)cc1C,inactive
14,CO[C@@H]1CN(C)C(=O)c2cc(NC(=O)Nc3cc(F)ccc3F)ccc2OC[C@H](C)N(C(=O)c2ccccn2)C[C@@H]1C,inactive
15,CCOC(=O)c1cc(-c2sc(NC(=O)c3ccccc3)nc2C)n(CCO)n1,inactive
16,COC(=O)CSC1=C(C#N)C(c2ccccc2OC)C(C(=O)OC)C(=O)N1 (configuration not stated),inactive
17,Cc1nc(/N=C(\N)NC(=O)NC2CCCCC2)nc2ccccc12,23.1 µM (active)
18,CCCCNC(=O)c1nc(C2CCN(S(=O)(=O)c3ccc(F)c(F)c3)CC2)oc1-c1cccc(C(F)(F)F)c1,inactive
19,COc1cccc(NC(=O)C2(C)CCN2Cc2ccccc2Cl)c1 (configuration not stated),inactive
20,O=C(COc1ccc(S(=O)(=O)N2CCCC2)cc1[N+](=O)[O-])N1CCCCC1,inactive
21,CCc1nc2c(OCc3ccc(C(=O)OC)cc3)cccn2c1N(C)C(=O)C(C)C,inactive
22,CCCOc1ccc(F)cc1-c1cc(C(=O)Nc2ccc(F)cc2)[nH]n1,inactive
23,CN(Cc1ccccc1)CC(O)COc1ccc(CNCc2cc3ccccc3s2)cc1 (configuration not stated),20.6 µM (active)
24,O=C(c1cccc([N+](=O)[O-])c1)N1CCN(Cc2ccccc2)CC1,inactive
25,O=C(N=C1SC2CS(=O)(=O)CC2N1Cc1ccccc1)c1ccccc1 (configuration not stated),inactive

row,SMILES,Potency
1,Cc1ccc([C@H]2C[C@H](O)[C@@H](n3cc(COC(=O)c4ccccc4)nn3)CN2C(=O)C2CCCCC2)cc1,inactive
2,Cc1ccc(CNC(=O)Nc2nnc([C@H]3C[C@H](O)[C@@H](CO)O3)s2)cc1,inactive
3,COc1cc(C(=O)N(C)Cc2cccc(OC)c2OC)ccc1OCC(=O)Nc1cccc(C(F)(F)F)c1,8.2 µM (active)
4,Cc1nnsc1S(=O)(=O)Cc1ccccc1Cl,inactive
5,Cc1ccc(Cn2c(C)c(C(=O)NCc3ccccc3C(F)(F)F)sc2=O)cc1,inactive
6,COc1ccc(C(CC(=O)Nc2ccc(C)cc2)NC(=O)C(F)(F)F)cc1 (configuration not stated),inactive
7,Cc1ccc(S(=O)(=O)N2CCN(c3ncnc4ccccc34)CC2)cc1,inactive
8,O=C(Cc1ccc([N+](=O)[O-])cc1)NCCS(=O)(=O)N1CCN(c2ccccc2)CC1,inactive
9,Cc1ccc(C(=O)N2CCCc3ccccc32)c(Cl)c1,inactive
10,COc1ccc(S(=O)(=O)N(C)C[C@H]2OCc3cnnn3CCCC(=O)N([C@H](C)CO)C[C@H]2C)cc1,inactive
11,Cc1noc(C)c1-c1ccc(C(=O)NCc2ccncc2)c2occc12,inactive
12,CCc1nc(C)cn1S(=O)(=O)c1cc([N+](=O)[O-])ccc1Cl,4.11 µM (active)
13,COc1cccc(NC(=O)Nc2ccc(F)cc2)c1,inactive
14,Cc1ccc(S(=O)(=O)N2C[C@H]3n4c(=O)ccc(=O)n4C[C@H](OC(=O)NC4CCCC4)[C@@]3(O)C2)cc1,inactive
15,Cc1cc([N+](=O)[O-])c(-c2ccc(/C=N/n3cnnc3)o2)cc1Cl,10 µM (active)
16,Cc1nc2c(OCc3ccc(Cl)cc3Cl)cccn2c1N(C)CC1CC1,13 µM (active)
17,Cc1cccc(CN2CCN(C3CN(Cc4cn(Cc5cc(C)cc(C)c5)nn4)S(=O)(=O)C3)CC2)c1 (configuration not stated),inactive
18,CCS(=O)(=O)Nc1ccc(C2=NN(C(C)=O)C(c3cccs3)C2)cc1 (configuration not stated),23.1 µM (active)
19,O=C(COC(=O)/C=C/c1ccc(Cl)cc1)NC1CCS(=O)(=O)C1 (configuration not stated),inactive
20,CSc1nc(N(C)NC(=O)c2cccc(C)c2)c2ccccc2n1,0.13 µM (active)
21,COC(=O)c1ccc2nc(-c3ccc(C)cc3)c(Cc3ccc(OC)cc3C)n2c1,inactive
22,O=C(N/N=C/c1ccc(Cl)cc1)c1nc2ccc([N+](=O)[O-])cc2c(=O)[nH]1,inactive
23,CC(C)c1ccc2c(c1)c(SC(C)(C)C)c(CC(C)(C)C(=O)O)n2Cc1ccc(Cl)cc1,13 µM (active)
24,CCN(C(=O)Nc1cccc2ccccc12)c1ccccc1,inactive
25,COc1ccc(-c2ccc(CN3C(C(C)C)C(=O)N(Cc4cn(CC5CCCCC5)nn4)CCS3(=O)=O)cc2)cn1 (configuration not stated),inactive

row,SMILES,Potency
1,COc1ccc(C(O)c2nc(-c3ccc4c(c3)OCO4)cs2)cc1 (configuration not stated),inactive
2,Cc1cc(Nc2ccc(C)c(C)c2)n2ncnc2n1,inactive
3,CCNC(=O)C1(C)CCCN1C(=O)c1ccc(N(C)C)cc1 (configuration not stated),inactive
4,CC1(C(=O)NS(=O)(=O)c2cccc(OC(F)F)c2)CCN1C(=O)COc1ccc(Cl)cc1 (configuration not stated),inactive
5,CC(=O)c1cccc(-c2cnc3c(NC=O)cc(-c4ccccc4Oc4ccccc4)cn23)c1,inactive
6,O=C(Nc1ccc(Cl)cc1)Nc1nnc(/C=C/c2ccccc2)s1,inactive
7,COCCCn1cc(CN2CC(N(C)C)CS2(=O)=O)nn1 (configuration not stated),inactive
8,O=C1CCC(C(=O)OCC(=O)Nc2ccc(OC(F)F)cc2)=NN1,inactive
9,CN1OC[C@@H]2CN(C(=O)c3cccc4ccccc34)[C@H](c3ccc(N4CCCCC4)cc3)C[C@@H]21,inactive
10,O=C(OC12CC3CC(CC(C3)C1)C2)c1ccc(NCc2cc(O)ccc2O)cc1,14.6 µM (active)
11,CCCCCCNC(=O)O[C@]12C[C@@H](C(=O)OC)[C@@H](C(=O)OC)C[C@@]1(O)CN(S(=O)(=O)c1ccc(C)cc1)C2,inactive
12,CS(=O)(=O)Nc1ccc(C2=NN(S(C)(=O)=O)C(c3cccs3)C2)cc1 (configuration not stated),inactive
13,Cc1ccsc1C(=O)OCC(=O)c1cc(C)n(CC2CCCO2)c1C (configuration not stated),inactive
14,O=C(Nc1ccc(OC(F)(F)F)cc1)c1ccc2c(c1)no[n+]2[O-],18.4 µM (active)
15,C[C@@H]1CN([C@H](C)CO)S(=O)(=O)c2ccc(C#CC3CCCCC3)cc2O[C@H]1CN(C)C(=O)Cc1ccncc1,inactive
16,CCCC(=O)Nc1nc2ccc(NC(=O)c3cccnc3)cc2s1,6.31 µM (active)
17,CCOC(=O)c1cc2cc(OC)ccc2n1C1CCN(C)CC1,inactive
18,N#Cc1ccc(-c2ccc3nccn3c2)cc1,inactive
19,CCc1nc2c(OCCOc3ccccc3)cccn2c1N(C)C(=O)c1ccc(OC)cc1,inactive
20,COc1ccccc1NC(=O)C1CCCN1S(=O)(=O)c1ccc(Cl)cc1 (configuration not stated),inactive
21,Cc1ccc(-n2c(SCC(=O)NCCC3=CCCCC3)nc3n[nH]c(C)c3c2=N)cc1Cl,23.1 µM (active)
22,O=C(Nc1ccc(S(=O)(=O)Nc2ccccn2)cc1)c1ccccc1,inactive
